# This is a sample that favours compounds with a hit; in the whole collection about 4.1% have one here.
# tim10-1 inh = inhibits growth of tim10-1 mutant yeast; S. cerevisiae tim10-1 ts strain growth, BacTiter-Glo, 24 h; inhibition, % at 20 µM; hit rate 2.2% among 330,000;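 active = inhibition of at least 40%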;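 note: mutant grown at 25 °C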
# NLRP3 yeast inh = NALP3 inhibition in yeast | Yeast reconstituted NLRP3/ASC/caspase-1, beta-gal luminescence, 24 h | inhibition, % at 10 µM | hit rate 0.39% among 330,000;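 active = inhibition of 50% or more; inactive = inhibition below 50%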
# TIM10 inh = growth inhibitors of TIM10 yeast strain; AID 463195; hit rate 1.4% among 330,000; inhibition, % at 10 µM; S. cerevisiae TIM10 strain growth, BacTiter-Glo luminescence, 24 h;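 active = inhibition of 40% or more at the single tested concentration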;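 note: wild-type TIM10 isogenic control strain grown at permissive 25 °C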
# tim23-1 inh = inhibits growth of tim23-1 mutant yeast | S. cerevisiae tim23-1 growth, BacTiter-Glo luminescence, 24 h | inhibition, % at 20 µM | hit rate 1.3% among 330,000 | AID 463212;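 active = growth inhibition of the mutant yeast at or above 50%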;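 note: temperature-sensitive mutant grown at 25 °C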
# NALP1 yeast inh = blocks the NALP1 inflammasome reconstituted in yeast; AID 2071; inhibition, % at 10 µM; hit rate 0.61% among 280,000; S. cerevisiae NALP1/ASC/caspase-1 growth, X-gal OD620, 72 h; in the data active = inhibition mostly above about 24%, no sharp cut-off; inactive = mostly below about 32%
# tim23-1 confirm = tim23-1 yeast growth inhibition, confirmed | shares compounds with tim23-1 inh | S. cerevisiae tim23-1 growth, BacTiter-Glo luminescence, 24 h | inhibition, % at 20 µM | hit rate 83% among 4,400 | AID 463218;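 active = inhibition above about 39% in either of two replicate wells at 20 µM, limit read from the data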;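 note: temperature-sensitive tim23-1 mutant grown at 25 °C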
# A number is an active result; - = inactive; . = no result given.
SMILES,tim10-1 inh,NLRP3 yeast inh,TIM10 inh,tim23-1 inh,NALP1 yeast inh,tim23-1 confirm
COc1ccc(C2=NCN(c3ccc(C)cc3)C(=S)N2)cc1,-,-,-,-,-,.
COC(=O)Nc1ccc2c(c1)Nc1ccccc1CC2,-,-,-,65.7,-,42.5
COc1cc(C(=O)NC(C)c2cccc3ccccc23)cc(OC)c1OC (stereo unspecified),-,-,-,-,-,.
Cc1ccc(C(=O)N2C(=O)C(c3ccccc3)Oc3ccccc32)cc1 (stereo unspecified),-,-,-,68.7,-,52.9
C=CCNc1nnc(SCC(=O)N2CCC(C(N)=O)CC2)s1,-,-,-,-,.,.
CCOc1ccccc1NC(=O)C(=O)N/N=C/c1cc(Br)ccc1O,-,-,-,59,-,51
Cc1ccc2c(c1)C(=O)C(=O)N2Cc1ccccc1,-,-,-,73.4,.,61.5
CCOC(=O)N1CCN(C(=O)c2ccccc2NC(=O)COc2ccccc2)CC1,-,-,-,-,-,.
Cc1nc2scc(C)n2c(=O)c1S(=O)(=O)Nc1ccc(OC(F)(F)F)cc1,-,-,-,60,-,64
Fc1ccc(-c2nnc3ccc(N4CCCC4)nn23)cc1,-,-,-,-,-,.
Cn1c2ccccc2c(=O)c2c(=O)n(C3CCCCC3)c(-c3ccco3)nc21,-,-,-,51,-,49
COc1ccc(C(=O)NC(=S)N2CCC(C)CC2)cc1Br,-,-,-,56.9,-,-
CC(C(=O)Nc1ccc(F)cc1Cl)N1CCN(S(=O)(=O)c2cccs2)CC1 (stereo unspecified),-,-,-,-,.,.
O=[N+]([O-])c1cccc(N(CC2CO2)S(=O)(=O)c2ccccc2)c1 (stereo unspecified),-,-,-,-,-,.
COc1ccc(NC(=O)COc2ccc3c(c2)OCO3)cc1,-,-,-,-,-,.
O=C(/C=C/c1cn(-c2ccccc2)nc1-c1cccc(Cl)c1)N1CCN(c2ccccn2)CC1,-,-,-,-,-,.
Cc1ccc(C)c(S(=O)(=O)NCCN2CCOCC2)c1,-,-,-,-,-,.
O=C1CC(c2ccccc2Cl)c2c(sc3c(=O)[nH]c(CCl)nc23)N1 (stereo unspecified),-,-,-,-,-,.
COc1ccccc1[C@H]1C(c2cccc(Cl)c2)=NN(c2ccccc2)[C@@H]1CO,-,.,-,56,.,40
O=C(Nc1ccc(-c2cn3c(n2)SCC3)cc1)c1ccco1,-,-,-,50.6,-,44.0
Cc1cc2cc(CN(Cc3ccco3)C(=S)NCC3CCCO3)c(=O)[nH]c2cc1C (stereo unspecified),-,-,-,-,-,.
Cc1ccc(N(C)S(=O)(=O)c2cccc(C(=O)NCC(c3ccco3)N3CCCC3)c2)cc1 (stereo unspecified),-,-,-,-,.,.
CCOc1cc(OCC)cc(C(=O)NC(=S)Nc2cccc(C(F)(F)F)c2)c1,-,-,-,-,-,.
COc1ccc(/C(N)=N/OC(=O)c2ccco2)cc1,-,-,-,-,-,.
CCOc1ccc(NCc2cc3c(C(C)(C)C)nn(-c4ccccc4)c3[nH]c2=O)cc1,-,-,-,58.5,-,54.8
SMILES,tim10-1 inh,NLRP3 yeast inh,TIM10 inh,tim23-1 inh,NALP1 yeast inh,tim23-1 confirm
O=C(c1ccco1)N1CCN(C(=S)Nc2cccc([N+](=O)[O-])c2)CC1,-,-,-,-,-,.
COc1ccccc1C(=O)Nc1cc(-c2ccc(C)cc2)no1,-,-,-,55.4,-,46.9
CCOC(=O)c1c(-c2ccc(C)cc2)cn2ccccc12,-,-,-,-,-,.
COc1cc(C(c2c(C)[nH][nH]c2=O)c2c(C)[nH][nH]c2=O)ccc1OC(=O)c1cccc([N+](=O)[O-])c1,-,-,-,-,-,.
NC(=O)CCC(NS(=O)(=O)c1ccc(Cl)cc1)C(=O)NCc1ccccc1 (stereo unspecified),-,-,-,-,-,.
C[C@@H]1C=CC(=O)O[C@@H]1c1ccc(C(F)(F)F)cc1,-,-,-,57,-,-
CCC(=O)NC(c1ccc(C)cc1)c1ccc2cccnc2c1O (stereo unspecified),-,-,-,62.4,-,57.5
O=C(CCl)Nc1cccc(Oc2ccccc2)c1,-,-,-,51.8,-,-
Nc1c(N(Cc2ccco2)C(=O)c2ccc(Br)cc2)c(=O)[nH]c(=O)n1Cc1ccccc1,-,-,-,58.6,.,71.8
CCc1ccc(C2NC(=O)c3ccccc3O2)cc1 (stereo unspecified),-,-,-,52.1,-,-
CCOc1ccc(C(=O)N2CCSC2=S)cc1,-,-,-,51,-,41
Cc1[nH]nc2c1C(c1ccc(-c3ccc(Cl)cc3)o1)C(C#N)=C(N)O2 (stereo unspecified),-,-,-,-,-,.
C=CCNC(=O)/C(C#N)=C/c1ccc(OS(=O)(=O)c2ccc(C)cc2)c(OC)c1,.,.,.,.,-,.
Cc1ccc(C(=O)N2CCN(C34CC5CC(CC(C5)C3)C4)CC2)o1,-,-,-,-,-,.
O=C(CNC(=O)c1ccco1)Nc1ccc(Cl)cc1,-,-,-,-,-,.
CC(C)c1ccc(/C=C/C(=O)NC(=S)NN2CCOCC2)cc1,-,-,-,54.3,-,-
COc1ccc(CC(=O)NNC(=O)c2cccnc2)cc1OC,-,-,-,-,-,.
O=C(/C=C/c1ccccc1)NCCc1c[nH]c2ccccc12,-,-,-,59,.,60
C[C@@H]1CC=C[C@@H]2[C@H]1C(=O)N(Cc1ccccc1)[C@H]2c1ccccc1Br,-,.,-,52.4,.,-
O=C(CCl)c1ccc(Cc2ncc(C(F)(F)F)cc2Cl)s1,-,-,-,52.0,-,-
CC(c1ccccc1)n1c(-c2cccs2)nc2c(c(=O)c3ccccc3n2C)c1=O (stereo unspecified),-,-,-,51,.,-
COc1ccc(-c2cc(-c3ccccc3)n[nH]2)c(O)c1,-,-,-,68.8,-,57.5
Cc1ccc(S(=O)(=O)NCC(=O)OCCOc2cccc(Cl)c2)cc1,-,-,-,51.0,.,43.9
COc1cc2cncc(Cc3ccc(Cl)cc3)c2cc1OC,-,-,-,57,.,49
CS/C(=N\S(=O)(=O)c1ccc(Cl)cc1)c1ccccc1,-,-,-,57,-,-
SMILES,tim10-1 inh,NLRP3 yeast inh,TIM10 inh,tim23-1 inh,NALP1 yeast inh,tim23-1 confirm
COc1cccc(NCc2cc3c(C(C)(C)C)nn(-c4ccccc4)c3[nH]c2=O)c1,-,-,-,70.3,-,59.3
Cc1[nH]c2ccccc2c1C(=O)CN1CCCCC1CCO (stereo unspecified),-,-,-,-,-,.
Cc1ccccc1OCCCSc1nc2ccccc2[nH]1,-,-,-,68,-,64
N=c1sccn1CC(=O)Nc1cc(Cl)ccc1Oc1ccccc1,-,-,-,65.7,-,-
NC(=O)N/N=C/c1ccc2cccc(OCc3ccccc3)c2n1,-,-,-,-,-,.
CS(=O)(=O)N(Cc1ccccc1)c1ccc(C(=O)N2CCc3ccccc3C2)cc1,-,-,-,-,-,.
NC(=O)c1ccc(N=Cc2ccc([N+](=O)[O-])s2)cc1,.,.,.,.,-,.
Cc1ccc(C)c(NC(=O)CN(C)C(=O)CN2C(=O)C3CCCCC3C2=O)c1 (stereo unspecified),-,-,-,-,.,.
O=C(NOCc1ccccc1)c1coc(-c2ccccc2)n1,-,.,-,60,.,-
Cn1nnnc1SCC(=O)N1CCc2ccccc2C1,-,-,-,-,-,.

# Screens from PubChem.
